Compound activity from PubChem.
The list is not random: actives were taken first. Their share in the collection is about 1.5%.
BCLXL inh: blocks human Bcl-xL binding to Bim BH3 peptide | inhibition, % at 10.9 µM | Q07817 | AID 2129 | GST-Bcl-xL / FITC-Bim BH3 peptide fluorescence polarization | 320,000 tested, 0.7% active;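 active = inhibition above the mean of all tested compounds plus 3 SD, cutoff set per campaign, cut at about 30% in these data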;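 note: 0% = DMSO wells and 100% = unlabeled Bim-BH3 peptide competitor; inhibitors lower millipolarization by displacing the labeled peptide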
MCL1-BIM inh: MCL1-BIM-BH3 interaction inhibition (human). GST-MCL1 / FITC-Bim-BH3 fluorescence polarization. AID 2057. 320,000 tested, 0.68% active. inhibition, % at 10.9 µM;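 active = inhibition above the mean inhibition of all tested compounds plus 3 SD, set per campaign, cut at about 40% in these data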;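 note: 0% = DMSO wells and 100% = unlabeled Bim-BH3 peptide control; higher means more loss of mP so more displacement of Bim peptide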
GLD-1 TGE inh: GLD-1-TGE RNA interaction inhibition (C. elegans); Q17339; purified GLD-1 + fluorescein TGE RNA, fluorescence polarization; inhibition, % at 5.96 µM; 320,000 tested, 0.44% active;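 active = percent inhibition above a per-plate cutoff, the plate mean of test compounds plus 3 SD, cut at about 30% in these data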;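 note: 0% = DMSO wells with GLD-1 and probe and 100% = wells lacking GLD-1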
EBV gp42 block: blocks Epstein-Barr virus glycoprotein 42 binding; Q1HVG2; inhibition, % (tested at 21.74 µM); 220,000 tested, 0.42% active; Fluorescence polarization binding assay, mP read-out; in the data active = inhibition above about 50%
MEX-5 binding: C. elegans MEX-5 TCR-2 RNA binding activity | 300,000 tested, 0.38% active | activity score (negative = inhibition of binding), % at 10 µM | MEX-5/FITC-TCR2 RNA binding, fluorescence polarization; hits give low values | Q9XUB2;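 active = inhibition past about -25% in most replicates, and total fluorescence under double the plate's negative control median, limit read from the data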;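 note: 0% = DMSO and -100% = 5 µM competing unlabeled TCR2 RNA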
eLon inh: E. coli protease La inhibition. purified E. coli Lon protease, fluorescence polarization. P0A9M0. AID 602123. 360,000 tested, 0.42% active. inhibition, % at 7.94 µM; in the data active = inhibition above about 13%, passing the limit was not always enough;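 note: 0% = enzyme with probe and DMSO and 100% = no enzyme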
Target sequence (P0A9M0 whole entry, looked up): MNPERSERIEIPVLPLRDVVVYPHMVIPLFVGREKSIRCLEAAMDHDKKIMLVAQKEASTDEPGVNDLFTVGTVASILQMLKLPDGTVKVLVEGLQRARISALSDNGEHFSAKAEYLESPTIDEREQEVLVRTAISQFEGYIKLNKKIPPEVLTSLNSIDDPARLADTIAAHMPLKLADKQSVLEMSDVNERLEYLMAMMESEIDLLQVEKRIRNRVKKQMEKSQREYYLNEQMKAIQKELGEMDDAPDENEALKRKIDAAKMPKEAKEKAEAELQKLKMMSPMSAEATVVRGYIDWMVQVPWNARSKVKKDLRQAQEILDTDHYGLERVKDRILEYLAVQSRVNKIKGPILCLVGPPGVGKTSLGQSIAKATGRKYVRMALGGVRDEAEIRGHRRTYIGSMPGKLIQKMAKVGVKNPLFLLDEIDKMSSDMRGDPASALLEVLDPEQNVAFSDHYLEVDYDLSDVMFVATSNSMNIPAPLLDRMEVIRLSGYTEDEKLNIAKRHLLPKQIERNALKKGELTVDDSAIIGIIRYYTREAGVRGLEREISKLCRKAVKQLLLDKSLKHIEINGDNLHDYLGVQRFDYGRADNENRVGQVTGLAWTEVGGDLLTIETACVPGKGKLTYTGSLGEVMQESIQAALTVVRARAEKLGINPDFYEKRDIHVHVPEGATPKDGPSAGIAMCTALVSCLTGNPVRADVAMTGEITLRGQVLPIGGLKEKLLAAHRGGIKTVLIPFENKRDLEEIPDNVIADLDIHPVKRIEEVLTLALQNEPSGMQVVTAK
GLD1 RNA confirm: GLD-1 TGE RNA interaction inhibition, confirmation. shares compounds with GLD-1 TGE inh. GLD-1/FL-TGE RNA fluorescence polarization, biochemical. inhibition, % at 5.96 µM. 550 tested, 10% active;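 active = average inhibition across triplicates above the hit cutoff set in the primary screen, cut at about 32% in these data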;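 note: 0% = GLD-1 with RNA probe and DMSO and 100% = wells lacking GLD-1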
An asterisk follows results filed as active; . = no result shown.

SMILES	BCLXL inh	MCL1-BIM inh	GLD-1 TGE inh	EBV gp42 block	MEX-5 binding	eLon inh	GLD1 RNA confirm
CCOC(=O)C1=C2NC(=O)c3ccccc3N2C(=O)C1	47.6*	43.4*	52.4*	-8.4	-31.2*	14.2	4.1
Cc1nc2ccc(NC(=S)N3CCN(c4ccccn4)CC3)cc2nc1C	5.3	11.3	3.6	-17.9	-0.3	-5.5	.
Nc1cccc2c(O)cccc12	5.9	7.4	-0.9	.	0.9	16.7	.
Cn1c(N)c(S(=O)(=O)N2CCN(c3cccc(Cl)c3)CC2)c(=O)n(C)c1=O	3.9	2.4	4.6	.	-1.0	-10.2	.
Cc1cnc(NC(=O)Cc2ccc(S(=O)(=O)N3CCOCC3)s2)s1	.	.	48.2*	.	.	20.4	-4.8
Cc1cc(Oc2ccc(=O)[nH]n2)nc(Cl)n1	39.9*	34.1	34.9*	-8.2	-0.1	-2.9	-4.9
CC1(C(=O)NS(=O)(=O)c2cccs2)CCN1C(=O)c1cccc(F)c1 (stereo not drawn)	.	.	.	.	.	-1.5	.
COc1cc(-c2csc(C)n2)ccc1O	1.2	0.3	13.5	0.1	1.3	-5.3	.
CC(C(=O)NCCN1C(=O)S/C(=C\c2cccnc2)C1=O)N1C(=O)c2ccccc2C1=O (stereo not drawn)	1.9	-11.6	2.3	-15.1	-0.7	-3.2	.
CCCCc1ccc(/C=C2/C(=O)ON=C2c2ccccc2)s1	3.8	6.1	2.7	2.3	-3.1	-4.9	.
COc1ccc(N(C)C(=O)Nc2ccc3nsnc3c2)cc1	.	.	.	-6.4	-0.1	12.7	.
CCC(C)Nc1nc(OC(C(F)(F)F)C(F)(F)F)nc(OC(C(F)(F)F)C(F)(F)F)n1 (stereo not drawn)	-2.6	-0.7	35.5*	-13.0	0.2	1.7	-1.6
COc1cc(/C=N\Nc2cc(=O)n(C)c(=O)n2C)ccc1O	5.7	12.4	39.2*	12.9	0.7	0.9	-3.3
CCC(=O)Nc1sc2c(c1C(N)=O)CCN(Cc1ccccc1)C2	14.0	11.1	18.3	.	-7.6	-15.8	.
Cc1cc2ccccc2n1CCNC(=O)c1cccs1	41.6*	39.4	48.5*	-3.7	-5.2	13.1	5.9
CN1C[C@H](C(=O)NC2(C)OC3(O)[C@@H]4CCCN4C(=O)[C@H](Cc4ccccc4)N3C2=O)CC2c3cccc4[nH]cc(c34)C[C@H]21 (stereo partly drawn)	36.1*	38.2	33.4*	.	-0.7	13.6	2.2
CN1CCc2c(sc(NC(=O)Cc3ccccc3)c2C(N)=O)C1	3.4	3.4	1.6	.	-2.3	-1.4	.
Cc1ccc(CNC(=O)c2ccc(S(=O)(=O)N3CCCCC3)cc2)cc1	.	.	.	.	.	0.8	.
COC(=O)CCC(=O)OC1(C)C(=O)C2=CN(c3ccc(OC)cc3)C(c3ccc(OC)cc3)=CC2=C(Br)C1=O (stereo not drawn)	18.6	13.2	12.7	.	-6.2	-4.4	.
Cc1cccc(S(=O)(=O)C(C#N)c2nc3ccccc3nc2N2CCOCC2)c1 (stereo not drawn)	32.1*	27.2	41.2*	-5.7	-72.0*	6.5	-2.4
CN(CC(=O)Nc1n[nH]c(=S)s1)S(=O)(=O)c1cccc2cccnc12	-4.1	-10.1	111.8*	.	-8.7	-15.2	-0.3
CC(=O)Nc1nnc(SCc2ccc(F)cc2)s1	6.4	-0.1	-1.3	-3.3	3.4	-7.0	.
COC(=O)[C@@H](NC(=O)NC1CCN(Cc2ccccc2)CC1)C(C)C	0.0	-0.4	2.4	7.5	-4.6	-0.7	.
COc1ccc(NC(=O)c2ccc(OC)c(S(=O)(=O)N3CCCCC3C)c2)cn1 (stereo not drawn)	51.0*	48.3*	33.4*	.	.	8.3	27.5
CCCCCN(C(=O)COC(=O)c1ccc(C)cc1)c1c(N)n(CCCC)c(=O)[nH]c1=O	0.1	-1.1	8.6	.	.	1.3	.
SMILES	BCLXL inh	MCL1-BIM inh	GLD-1 TGE inh	EBV gp42 block	MEX-5 binding	eLon inh	GLD1 RNA confirm
COc1cc(OC)c(OC)cc1CNC(=O)c1cc(=O)[nH]c2ccccc12	0.1	-14.8	4.1	.	3.6	-8.4	.
COc1cc(NC(=O)c2cccs2)cc(OC)c1	6.8	9.7	52.3*	-18.5	2.8	6.6	-1.6
O=C1CC(C(=O)Nc2ccc(O)c(C(=O)O)c2)C(c2ccccc2)O1 (stereo not drawn)	2.6	13.5	-0.5	0.0	-3.8	1.4	.
Cc1cc(C)c(C(=O)c2ccccc2C(=O)O)c(C)c1	.	.	.	.	.	0.3	.
COc1ccc(OC)c(-c2cc(C(=O)Nc3ccccc3C(N)=O)c3ccccc3n2)c1	5.1	0.7	33.5*	.	1.4	-7.3	-1.7
CCOC(=O)c1cc2c(ccn2C)n1CC(=O)N(Cc1ccccc1)c1ccc(F)cc1	8.8	12.7	37.0*	-0.3	-0.5	10.6	46.7*
O=C(CN(C1CCCCC1)C1CCCCC1)N1CCc2ccccc2C1	6.0	-0.9	39.2*	-1.1	0.5	-4.0	-0.4
CCOC(=O)Cc1csc(/N=C/c2c(O)n(-c3ccc(C)cc3C)c(=O)c3ccccc23)n1	28.1	36.2	38.0*	-25.3	3.5	-5.9	-25.8
CNC(=O)c1c(NC(=O)c2ccc(S(=O)(=O)N3CCCC3)cc2)sc2c1CCN(C(C)C)C2	-82.8	-133.5	-101.3	.	-0.5	.	.
Cc1nnc(SCC(=O)N2CC(=O)Nc3ccccc32)n1-c1ccccc1	-0.7	-7.0	-7.0	-11.7	2.1	-12.9	.
COc1ccc(N2C(=O)C3C(C2=O)C(C(=O)c2ccc(Cl)cc2)N2CCCC32)cc1 (stereo not drawn)	16.9	4.4	17.2	-7.7	1.1	-12.1	.
O=C(Nc1ccccc1)Nc1ccc(Cl)nc1Cl	-3.2	2.2	35.6*	.	0.7	-2.1	-3.7
CC(=O)N(C)c1ccc(N=Nc2c(C)[nH]n(-c3ccccc3)c2=O)cc1	-0.5	0.4	-2.4	.	-2.1	-5.4	.
CCCCN(CC)Cc1c(O)ccc2c3c(c(=O)oc12)CCC3	-0.3	4.0	1.0	-3.3	0.2	-0.3	.
CC(/C=C/c1ccc(N(C)C)cc1)=N\N=C1\NC(=O)CC(C(=O)Nc2ccccc2)S1 (stereo not drawn)	-8.5	-18.4	33.0*	-83.2	3.9	-54.0	-83.3
CC(C)N1CC2=C(OC(N)=C(C#N)C2c2cccnc2)/C(=C/c2cccnc2)C1 (stereo not drawn)	45.0*	36.6	38.7*	20.1	.	4.7	4.6
CCN1C/C(=C/c2cccs2)c2nc3ccccc3c(C(=O)O)c2C1	32.5*	34.5	35.2*	27.9	-27.0*	10.6	34.4*
CC(C)c1ccc2nc3sc(C(=O)N4CCc5ccccc5C4)c(N)c3cc2c1	6.6	-11.6	-17.4	19.9	-15.8	3.9	.
COCCCN1CN(S(=O)(=O)c2ccc(Cl)cc2)c2nc3ccccc3nc21	28.8	26.1	34.3*	0.0	0.0	-2.4	0.2
